# Bioassay records: PubChem, National Center for Advancing Translational Sciences (NCATS)
# The list is not random: actives were taken first. Their share in the collection is about 22%.
# Shiga toxin inh: A qHTS for Small Molecule Inhibitors of Shiga Toxin; Vero cells, Shiga toxin protein synthesis inhibition reporter; inhibition, % at 38.7 µM; 290,000 compounds, 9.2% hits; in the data active means inhibition mostly above about 28%, no sharp cut-off; inactive means mostly below about 43%; further: 0% is about no effect
# Pf growth 96h: Primary qHTS for delayed death inhibitors of the malarial parasite plastid, 96 hour incubation; P. falciparum luciferase reporter growth, 96 h; Potency, µM (highest dose often 28.7 µM), for the others: at the top dose activity change, negative = inhibition, usual class: inhibitors; 320,000 compounds, 6.9% hits; AID 504834, 2011; further: potency means the concentration at half of the fitted maximal effect; on the % scale 0 is the no-effect control and ±100 the full control effect
#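 Plates of compound plus infected erythrocytes (2% hematocrit, 0.05% parasitemia final) incubate 96 hours, 37 C, 5% CO2. Detection reagent added; reduced luminescence from the parasites' luciferase reporter flags inhibition.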
# CHX counter: Cycloheximide Counterscreen for Small Molecule Inhibitors of Shiga Toxin | max response, % | AID 2314, 2010 | cell reporter, cycloheximide protein synthesis inhibition counterscreen | 300,000 compounds, 12% hits; in the data active means max response mostly above about 13%, no sharp cut-off; inactive means mostly below about 14%; further: read at 38.3 µM for the half of the compounds with a filed dose; 0% is about no effect
# Pf growth 48h: Primary qHTS for delayed death inhibitors of the malarial parasite plastid, 48 hour incubation | AID 504832, 2011 | 310,000 compounds, 5.9% hits | P. falciparum luciferase growth in erythrocytes, 48 h | Potency, µM (top dose mostly 28.7 µM), inactives show top-dose activity change, negative = inhibition, actives largely listed as inhibitors; further: potency means the concentration at half of the fitted maximal effect; on the % scale 0 is the no-effect control and ±100 the full control effect
#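 Cell-based growth assay: transgenic P. falciparum expressing firefly luciferase, cultured in red cells within RPMI 1640 containing 0.5% w/v Albumax, 24 mM bicarbonate and gentamycin. A drop in luciferase activity indicates inhibition.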
# LmPK inh: qHTS Assay for Inhibitors of Leishmania Mexicana Pyruvate Kinase (LmPK) | AID 1721, 2009 | 290,000 compounds, 0.37% hits | Potency, µM (doses to about 57.5 µM), for the others: at the highest dose activity change, negative = inhibition, hits mostly inhibitors | Q27686 | purified LmPK, Kinase-Glo ATP luminescence, 1 h; further: potency means the concentration at half of the fitted maximal effect; on the % scale 0 is the no-effect control and ±100 the full control effect
# Target sequence (Q27686 whole entry, looked up): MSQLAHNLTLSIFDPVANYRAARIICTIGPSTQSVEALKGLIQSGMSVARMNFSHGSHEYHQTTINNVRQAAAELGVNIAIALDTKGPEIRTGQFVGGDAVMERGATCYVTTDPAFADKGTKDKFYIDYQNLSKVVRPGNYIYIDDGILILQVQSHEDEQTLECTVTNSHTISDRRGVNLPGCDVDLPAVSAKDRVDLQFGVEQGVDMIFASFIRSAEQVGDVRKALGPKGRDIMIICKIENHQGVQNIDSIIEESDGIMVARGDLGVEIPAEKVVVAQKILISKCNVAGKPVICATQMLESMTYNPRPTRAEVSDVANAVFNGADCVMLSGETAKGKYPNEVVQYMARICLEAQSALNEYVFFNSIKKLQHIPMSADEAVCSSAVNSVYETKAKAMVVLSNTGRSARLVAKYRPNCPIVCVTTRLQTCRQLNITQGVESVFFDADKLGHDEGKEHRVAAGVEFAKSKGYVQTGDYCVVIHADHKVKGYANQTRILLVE
#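 Purified LmPK (0.1 nM) converted ADP (0.1 mM) to ATP with PEP (0.5 mM) in imidazole buffer pH 7.2 with KCl and MgCl2, 1 h at room temperature. ATP was read by Kinase-Glo luminescence; data normalized to uninhibited and no-enzyme controls.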
# * = called active by the depositor; i = inactive; ? = inconclusive; nt = no result shown; [ ] = another dose, or the depositor's remark. Unless noted, the call rests on the fitted dose curve; in most records, active means well fitted inhibition curve with a large enough effect; inconclusive means small, poorly fitted or top-dose-only effect, or another doubt; inactive means no such curve, though single readings can be large or run the other way.
SMILES,Shiga toxin inh,Pf growth 96h,CHX counter,Pf growth 48h,LmPK inh
CC(=O)c1cccc(-n2c(CCC(=O)O)ccc2-c2ccccc2)c1,75.4*,3.5%,40.1*,-11.8%,-1.8%
Nn1c(SCC(=O)Nc2cc(S(=O)(=O)N3CCOCC3)ccc2Cl)nnc1-c1cccnc1,14.7,?,-1.0,6.1%,-1.2%
O=C(CSc1nc2ccccc2s1)N/N=C/c1ccccc1C(=O)O,90.6*,325.4%,52.0*,312.4%,4.9%
NC(=O)Cn1nc([N+](=O)[O-])nc1Oc1ccccc1F,-10.0,?,-5.4,25.0%,5.6%
CN1C/C(=C/c2cccnc2)C(=O)/C(=C/c2cccnc2)C1,1.3,?,24.8*,?,-0.1%
Cc1cc2c(c(C)c1Br)C(c1ccc3c(c1)OCO3)CC(=O)O2 (configuration not stated),i,nt,-5.0,nt,nt
CCC(C)(C)NC(=O)C(c1ccc(OC)cc1)N(Cc1cccs1)C(=O)CCC(=O)Nc1cc(C)on1 (configuration not stated),-5.2,3.4%,-1.1,10.4µM*,6.2%
CCCCCCn1c(=O)[nH]c2nc3cc(N)c(C)cc3nc2c1=O,-13.2,?,3.1,-11.6%,-29.6%
COc1ccc(C(=O)Nc2cccc(C(=O)NCc3ccccc3)c2)cc1,16.5,37.4%,17.9,2.7%,-0.1%
CCN(CC)S(=O)(=O)c1ccc(C2=NOC3(C2)N(C)c2ccccc2C3(C)C)cc1 (configuration not stated),16.0,13.1µM*,0.9,11.7µM*,1.2%
Cc1cccc(C(=O)N=c2c(C#N)cc3c(=O)n4cccc(C)c4nc3n2Cc2ccco2)c1,-14.0,13.1µM*,3.6,nt,7.4%
CC1(C)C2CC=C(/C=N/NC(=S)Nc3cccnc3)C1C2 (configuration not stated),26.3,?,15.9,?,-1.2%
CC(C)(C)C(=O)OCc1nc(-c2ccc(F)cc2)cs1,92.3*,-3.1%,41.6*,139.2%,-5.5%
COc1ccc(OC)c(C2=Nn3c(nnc3-c3ccccc3C)SC2)c1,-10.2,nt,8.4,nt,nt
CCOc1cc(C2NC(=O)NC(C)=C2C(=O)OCc2ccccc2)ccc1O (configuration not stated),11.2,-10.2%,-4.4,2.33µM*,4.4%
CN(C(=S)Nc1ccc(SC(F)F)cc1)C(c1ccccc1)c1ccccc1,-6.4,?,2.7,9.28µM*,2.4%
C=CCOc1ccc(/C=N/NC(=O)c2cc3c(OC)cc(OC)cc3[nH]2)cc1,5.4,2.33µM*,2.8,3.29µM*,0.1%
NC(=O)N/N=C/c1cc(Br)ccc1OC(=O)c1ccccc1,11.5,-15.8%,-1.9,12.7%,3.2%
O=C1C2C(C(=O)N1CCN1CCN(Cc3ccc([N+](=O)[O-])cc3)CC1)[C@H]1C=C[C@@H]2C1 (some centres not stated),-9.2,20.8%,1.1,-4.2%,-2.1%
Cc1cc(C)c(C(=O)c2ccc(C(=O)NC(C)(C)C)cc2)c(C)c1,-10.1,3.29µM*,-1.5,nt,12.1%
COCCCNC(=O)CC(=O)N/N=C\c1ccc(SC)cc1,14.7,?,1.6,62.1%,4.1%
COc1ccc([C@]23Cc4ccccc4C(O2)c2c(cc(-c4ccccc4)oc2=O)O3)cc1,i,?,10.3,?,-8.3%[11.5 µM]
CC[C@@]12CCCN3CCc4c(n(c5ccccc45)[C@](O)(C(=O)OC)C1)C32 (some centres not stated),nt,?,nt,-18.6%,nt
CCCC12CN3CC(CCC)(CN(C1)C3c1ccccn1)C2=O (configuration not stated),-3.9,nt,-1.6,9.28µM*,-9.1%
CC1=C(C(=O)OCc2ccc(C)cc2)C(c2ccc(O)c([N+](=O)[O-])c2)NC(=O)N1 (configuration not stated),2.4,-4.0%,-2.5,11.7µM*,-1.7%
SMILES,Shiga toxin inh,Pf growth 96h,CHX counter,Pf growth 48h,LmPK inh
CC1(C)O[C@H]2C[C@@H]3[C@H]4CCC5=CC(=O)C=C[C@]5(C)[C@@]4(F)[C@@H](O)C[C@]3(C)[C@]2(C(=O)CO)O1,7.1,9.53µM*,-2.6,?,nt
COC(=O)c1ccccc1NC(=O)CN(c1ccc(C)cc1)S(C)(=O)=O,-4.4,11.9%,-4.5,-4.4%,6.6%
C/C(=N\NC(=O)c1cc(Br)ccc1O)c1ccccn1,40.6*,?,27.7*,?,4.4%
CCN(CC)CCN1C(=O)c2cccc3cc(N)cc(c23)C1=O,22.3,?,1.3,?,2.2%
Cc1ccc(S(=O)(=O)N2CCC(=O)N(C(COCc3ccccc3)Cc3ccccc3)CC2)cc1 (configuration not stated),-8.2,10.4µM*,1.1,10.4µM*,4.2%
COc1ccccc1/C=C/C(=O)/C=C/c1ccccc1O,139.2*,?,99.4*,?,-1.0%
C[N+]1(CCCOC(=O)C2(c3ccccc3)CCCC2)CCOCC1,-2.1,?,-1.5,11.7µM*,-0.1%
CCOC(=O)C1CCN(C(=O)CCN2C(=O)C3C4C=CC(C4)C3C2=O)CC1 (configuration not stated),-0.9,5.22µM*,0.8,28.1%,1.8%
Fc1ccc(/C=N/Nc2nn[nH]n2)cc1,28.3,2.1%,-4.9,16.1%,-0.4%
COc1cccc(N=CC=C2OC(C)(C)C(C)(C)O2)c1,87.5*,123.6%,49.4*,?,-11.1%
CCc1ccc(Nc2n[n+](-c3ccccc3)c(/C=C/c3ccccc3)s2)cc1,-2.4,1.17µM*,0.4,?,-4.4%
Cc1ccc(NC(=O)Nc2ccc3c(c2)CCC3)c(C)c1,1.1,40.5%,6.0,9.0%,2.2%
COc1ccc(COc2cc(-c3cccc(OC)c3)nc3ccc(NC(=O)c4ccc(OC)cc4)cc23)cc1,-10.9,4.65µM*,-0.9,13.1µM*,6.7%
Cc1ccc(-c2cc(C(=O)NCCCN3CCCC3)c3ccccc3n2)cc1C,30.7,?,8.6,5.22µM*,1.0%
COc1ccc(OCc2ccc(/C=N\NC(=O)c3sccc3C)o2)cc1,67.6*,34.7%,25.3*,34.5%,-4.4%
CCC(=O)NC(c1ccccc1)c1c(O)ccc2ccccc12 (configuration not stated),-10.8,?,-1.4,9.28µM*,0.1%
O=C(N/N=C\c1ccc(COc2ccc([N+](=O)[O-])cc2)o1)c1ccc(Cl)cc1,20.6,nt,-1.3,-5.5%,6.4%
COc1cnc(-c2ccccn2)nc1Oc1c(C)cccc1C,-1.2,0.208µM*,-0.6,11.7µM*,-8.7%
CCN(CC)c1ccc(/C=N/N2C(=O)c3ccccc3C2=O)c(O)c1,19.3,?,3.6,24.3%,0.6%
Fc1ccc(/C=N/Nc2ccccn2)cc1,67.7*,142.3%,62.4*,130.4%,-13.4%
